Measured values as given in PubChem BioAssay (NCATS).
Records with an inconclusive call do not appear. Calls of active or inactive are those of the source. Unless noted, the call rests on the fitted dose curve; in most records, active means well fitted curve in the direction sought with a large enough effect; inconclusive means small, poorly fitted or top-dose-only effect, or another doubt; inactive means no such curve, though single readings can be large; an effect the other way counts as inactive or inconclusive.

How the values were obtained:
[1] = Cytometry Cell-Based qHTS for Inhibitors of the mTORC1 Signaling Pathway in MEF cells (AID 2668);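 further: Tsc2-/- p53-/- mouse embryonic fibroblasts stably re-expressing wild-type Tsc2; percent cells positive for phospho-rpS6 Ser235/236 relative to propidium iodide stain; series mostly up to about 38 µM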
How it was run: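 Tsc2-/-, p53-/- MEFs re-expressing WT Tsc2; cpd 24 hrs, 37 degree Celsius; PFA fix, Alexa-488 p-rpS6 (Ser235/236) Ab 2 hrs RT, PI counterstain; Acumen 488nm scan; p-S6/PI ratio → % positive cells; PI count = viability.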

[2] = Validation screen for small molecules that induce DNA re-replication in MCF 10A normal breast cells (AID 463097); further: nearly all actives have a fitted effect of over 60% in size
How it was run: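 Image-based qHTS: normal breast cells are incubated with compound for 48 hr, stained with Hoechst, and scanned for total nuclear fluorescence. Compounds raising the fraction of nuclei with elevated DNA content count as re-replication inducers.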

[3] = biological target: Ubiquitin carboxyl-terminal hydrolase 2 (Homo sapiens) (UniProt O75604); assay: qHTS Validation Assay for Inhibitors of Ubiquitin-specific Protease USP2a Using CHOP2 as the Reporter (AID 463106)
How it was run: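 USP2 core (10nM final) was preincubated with compound for 30min at RT in 20mM Tris-HCl pH 8.0, 2mM CaCl2, 2mM beta-mercaptoethanol, 0.05% CHAPS. Ub-CHOP2 and reporter substrate (25nM each) were added, and fluorescence (Ex 485/Em 531nm) was read after 60min.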

[4] = biological target: DNA polymerase III PolC-type (Bacillus subtilis (strain 168)) (UniProt P13267); assay: qHTS Validation Assay for the Inhibitors of DNA Replication in Gram-Positive Bacteria (AID 485295);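 further: reconstituted holoenzyme with PolC plus beta clamp SSB and primase; PicoGreen fluorescence of double-stranded DNA made on primed circular M13 template; series mostly up to about 57 µM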
How it was run: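 First, compound is mixed with the reconstituted replication complex and held at room temperature. Next, circular single-stranded M13Gori with nucleotides starts synthesis. Finally, PicoGreen in EDTA halts the reaction and stains double-stranded product for fluorescence reading.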

[5] = biological target: Tumor susceptibility gene 101 protein (Homo sapiens) (UniProt Q99816); assay: qHTS Validation Assay for Iinhibitors of HIV-1 Budding by Blocking the Interaction of PTAP/TSG101 (AID 485342; calls by dose curve)
How it was run: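 Binding of a FITC-tagged PTAP-motif peptide (50 nM) to the Tsg101 binding domain (10 uM) is monitored by fluorescence polarization. Compounds are pin-delivered before peptide addition, and incubation runs 20 min at room temperature.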

[6] = biological target: Beta-2 adrenergic receptor (Homo sapiens) (UniProt P07550); assay: qHTS validation assay of beta-arrestin-biased ligands of beta2-adrenergic receptor (AID 485366)
How it was run: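 Arrestin-recruitment (Tango) reporter: ligand-bound beta2-AR recruits beta-arrestin, releasing tTA, which upregulates luciferase. Titrations of up to 46 microM incubated 18 hr at 37 degrees C before luminescent readout.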

[7] = biological target: ATP-dependent 6-phosphofructokinase (Trypanosoma brucei brucei) (UniProt O15648); assay: qHTS Validation Assay to Find Inhibitors of T. brucei phosphofructokinase (AID 485368); details: outcome: dose series up to 57.5 µM
Text: NIH Molecular Libraries Probe Production Network [MLPCN]
NIH Chemical Genomics Center [NCGC]
PI Name: Malcolm Walkinshaw, University of Edinburgh
Various species of the protozoan family Trypanosomatidae are responsible for a range of serious human diseases in tropical and subtropical areas of the world. […] Many of the disorders caused by trypanosomatids are fatal if left untreated, but most currently used drugs are inefficient and toxic. […]
The goal of this screen is to find small-molecule inhibitors of T. brucei PFK using a biochemical assay that measures PFK activity as a function of ADP production. A luminescence-based assay for T. brucei PFK activity has been developed which uses luciferase to detect production of ADP. […] To directly measure the ADP product of the PFK reaction, we used the ADP-Glo detection kit (Promega), which utilizes two separate reactions to 1) deplete all remaining uncatalyzed ATP and 2) convert all remaining ADP to ATP, which is then detected through a traditional luciferase-coupled reaction. […]
Substrate buffer was dispensed into white, solid 1536-well plates at 3uL/well in 0.1M triethanolamine (TEA) buffer, pH 8.0, containing final concentrations of 5 mM MgCl2, 0.01% Tween20, 0.5 mM fructose-6-phosphate (F6P) and 0.1mM ATP. […] The plates were measured on a ViewLux plate reader for luminescent signal using a clear filter with a one second exposure. […]

[8] = biological target: Thioredoxin reductase 1, cytoplasmic (Rattus norvegicus) (UniProt O89049); assay: qHTS Assay for Substrates of Mammalian Selenoprotein Thioredoxin Reductase 1 (TrxR1) (AID 488772);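 further: NADPH fluorescence in the first read after selenite addition and not the 8 min delta; series mostly up to about 57 µM; a drop in NADPH fluorescence below the no-compound background marks a TrxR1 substrate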
Text: The selenoprotein thioredoxin reductase (TrxR; EC 1.8.1.9) is a FAD containing homodimeric pyridine nucleotide-disulfide oxidoreductase with many cellular roles. Together with NADPH and its prime substrate thioredoxin (Trx), the enzyme forms the core of the Trx system. The mammalian Trx system exerts a wide spectrum of functions including redox regulation, antioxidant defense, regulation of transcription factors as well as support of cell growth and replication. Many of these functions involve the reduction of Trx, which may subsequently reduce a number of different substrates including ribonucleotide reductase, peroxiredoxins or NFkB. […]
This BioAssay is a validation of an NADPH fluorescence-based, dual-purpose qHTS rTrxR1 assay designed to find potential inhibitors and substrates of rTrxR1. […]
Assay protocol: 2 uL of reagents (buffer in column 4 as negative control and 90 nM rTrxR1 in columns 1-3 and 5-48) were dispensed into Greiner black solid-bottom 1,536-well assay plates, followed by 1 uL of NADPH (400 uM final concentration) to each well. […] The plate was immediately transferred to a ViewLux high-throughput CCD imager (PerkinElmer), wherein kinetic measurements of NADPH fluorescence (Ex 340 nm, Em 450 nm) were acquired (8 minute kinetic read, see Table 1). […]

[9] = biological target: Thioredoxin reductase 1, cytoplasmic (Rattus norvegicus) (UniProt O89049); assay: qHTS Assay for Inhibitors of Mammalian Selenoprotein Thioredoxin Reductase 1 (TrxR1) (AID 488773);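 further: drop in NADPH fluorescence over an 8 min run after selenite addition; series mostly up to about 57 µM; nearly all actives have a fitted effect of over 40% in size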
How it was run: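 Steps: enzyme (90 nM) plus NADPH (400 uM final), 5 min at ~22 deg C; compound added, 15 min; selenite (400 uM final) added; fluorescence followed for 8 min. Concentration-response curves derived from the normalized delta values.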

[10] = biological target: Flap endonuclease 1 (Homo sapiens) (UniProt P39748); assay: qHTS Validation Assay for the Inhibitors of Human Flap endonuclease 1 (FEN1) (AID 488816)
How it was run: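 FEN1, dispensed as a 10 nM reagent, was preincubated with pin-transferred compounds for 15 min at room temperature before substrate was added (50 nM final). Plates were read at 0 and 15 min, and a four-parameter Hill equation was fitted to the concentration-response data.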

Measured: outcome

Thioredoxin reductase 1, cytoplasmic (Rattus norvegicus), sequence (O89049 whole entry, looked up): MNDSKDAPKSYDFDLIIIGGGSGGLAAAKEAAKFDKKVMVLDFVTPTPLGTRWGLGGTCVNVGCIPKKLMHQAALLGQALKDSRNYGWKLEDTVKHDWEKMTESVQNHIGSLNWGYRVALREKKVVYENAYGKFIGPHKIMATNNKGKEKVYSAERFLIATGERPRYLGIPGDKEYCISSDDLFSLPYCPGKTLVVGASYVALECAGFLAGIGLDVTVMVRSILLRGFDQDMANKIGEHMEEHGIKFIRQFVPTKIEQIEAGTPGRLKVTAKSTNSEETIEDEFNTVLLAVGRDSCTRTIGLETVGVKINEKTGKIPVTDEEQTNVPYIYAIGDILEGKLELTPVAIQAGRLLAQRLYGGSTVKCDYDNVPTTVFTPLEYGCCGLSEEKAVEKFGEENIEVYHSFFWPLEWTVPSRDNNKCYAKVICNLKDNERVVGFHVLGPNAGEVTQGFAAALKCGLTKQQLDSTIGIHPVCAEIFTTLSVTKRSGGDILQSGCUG
Tumor susceptibility gene 101 protein (Homo sapiens), sequence (Q99816 whole entry, looked up, the tested form may be a part): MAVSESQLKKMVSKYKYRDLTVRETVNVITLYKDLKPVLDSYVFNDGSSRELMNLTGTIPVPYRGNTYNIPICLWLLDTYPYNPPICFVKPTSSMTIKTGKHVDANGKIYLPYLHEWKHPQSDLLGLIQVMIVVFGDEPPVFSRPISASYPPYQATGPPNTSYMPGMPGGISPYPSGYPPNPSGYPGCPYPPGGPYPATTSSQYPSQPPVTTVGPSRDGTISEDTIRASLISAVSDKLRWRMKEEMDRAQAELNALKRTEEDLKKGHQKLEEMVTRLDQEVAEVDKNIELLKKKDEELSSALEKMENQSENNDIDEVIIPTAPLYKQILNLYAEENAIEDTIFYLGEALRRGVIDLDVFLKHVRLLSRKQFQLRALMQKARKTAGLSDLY
Beta-2 adrenergic receptor (Homo sapiens), sequence (P07550 whole entry, looked up): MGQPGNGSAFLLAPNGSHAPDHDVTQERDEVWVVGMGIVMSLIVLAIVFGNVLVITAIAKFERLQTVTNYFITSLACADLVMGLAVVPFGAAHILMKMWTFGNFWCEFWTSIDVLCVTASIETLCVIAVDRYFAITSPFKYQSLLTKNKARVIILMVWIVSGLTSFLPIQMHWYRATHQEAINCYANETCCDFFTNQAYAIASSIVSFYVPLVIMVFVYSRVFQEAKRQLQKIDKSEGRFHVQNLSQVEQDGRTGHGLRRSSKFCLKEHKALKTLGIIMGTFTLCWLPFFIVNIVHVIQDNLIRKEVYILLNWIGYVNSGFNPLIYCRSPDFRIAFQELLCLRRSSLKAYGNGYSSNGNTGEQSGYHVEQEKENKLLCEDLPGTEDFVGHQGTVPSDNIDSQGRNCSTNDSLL
ATP-dependent 6-phosphofructokinase (Trypanosoma brucei brucei), sequence (O15648 whole entry, looked up): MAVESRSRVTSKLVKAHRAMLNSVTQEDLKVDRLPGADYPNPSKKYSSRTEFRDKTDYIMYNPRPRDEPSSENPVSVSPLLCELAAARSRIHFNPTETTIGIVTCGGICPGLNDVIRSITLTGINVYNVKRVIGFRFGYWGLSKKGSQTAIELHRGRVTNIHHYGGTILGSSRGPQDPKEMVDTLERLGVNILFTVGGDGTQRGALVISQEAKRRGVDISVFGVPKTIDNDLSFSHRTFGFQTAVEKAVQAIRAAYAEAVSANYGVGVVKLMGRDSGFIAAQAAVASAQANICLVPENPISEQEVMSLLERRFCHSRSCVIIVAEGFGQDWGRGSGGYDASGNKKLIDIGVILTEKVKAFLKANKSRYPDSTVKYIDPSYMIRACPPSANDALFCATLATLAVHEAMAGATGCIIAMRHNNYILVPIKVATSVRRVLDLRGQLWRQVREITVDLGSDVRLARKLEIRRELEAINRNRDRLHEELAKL
Ubiquitin carboxyl-terminal hydrolase 2 (Homo sapiens), sequence (O75604 whole entry, looked up): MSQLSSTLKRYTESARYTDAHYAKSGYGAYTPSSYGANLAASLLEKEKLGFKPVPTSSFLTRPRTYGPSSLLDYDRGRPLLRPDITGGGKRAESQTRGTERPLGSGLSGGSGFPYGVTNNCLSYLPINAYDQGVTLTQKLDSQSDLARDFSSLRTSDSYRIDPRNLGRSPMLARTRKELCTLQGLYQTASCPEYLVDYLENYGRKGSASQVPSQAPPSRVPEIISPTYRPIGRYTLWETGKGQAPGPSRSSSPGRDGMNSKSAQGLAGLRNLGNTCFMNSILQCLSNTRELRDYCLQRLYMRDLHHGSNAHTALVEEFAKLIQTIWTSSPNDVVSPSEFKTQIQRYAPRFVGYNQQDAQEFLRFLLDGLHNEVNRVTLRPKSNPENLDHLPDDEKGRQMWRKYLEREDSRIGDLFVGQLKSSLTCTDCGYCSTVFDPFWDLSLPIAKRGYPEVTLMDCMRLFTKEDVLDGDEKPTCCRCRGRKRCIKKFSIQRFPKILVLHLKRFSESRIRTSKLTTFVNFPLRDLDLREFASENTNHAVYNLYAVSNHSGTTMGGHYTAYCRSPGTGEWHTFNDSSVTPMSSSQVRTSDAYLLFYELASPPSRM
Flap endonuclease 1 (Homo sapiens), sequence (P39748 whole entry, looked up): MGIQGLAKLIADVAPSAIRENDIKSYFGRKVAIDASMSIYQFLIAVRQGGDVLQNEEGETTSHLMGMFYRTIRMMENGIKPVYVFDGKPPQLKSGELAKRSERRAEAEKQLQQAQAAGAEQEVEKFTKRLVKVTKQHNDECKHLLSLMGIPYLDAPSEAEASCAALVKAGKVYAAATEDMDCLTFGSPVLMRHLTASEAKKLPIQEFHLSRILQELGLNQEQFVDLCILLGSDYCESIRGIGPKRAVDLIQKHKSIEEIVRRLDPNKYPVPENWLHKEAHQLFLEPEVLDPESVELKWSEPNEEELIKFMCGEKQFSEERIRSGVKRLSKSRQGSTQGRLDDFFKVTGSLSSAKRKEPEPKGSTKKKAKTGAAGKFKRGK
DNA polymerase III PolC-type (Bacillus subtilis (strain 168)), sequence (P13267 whole entry, looked up): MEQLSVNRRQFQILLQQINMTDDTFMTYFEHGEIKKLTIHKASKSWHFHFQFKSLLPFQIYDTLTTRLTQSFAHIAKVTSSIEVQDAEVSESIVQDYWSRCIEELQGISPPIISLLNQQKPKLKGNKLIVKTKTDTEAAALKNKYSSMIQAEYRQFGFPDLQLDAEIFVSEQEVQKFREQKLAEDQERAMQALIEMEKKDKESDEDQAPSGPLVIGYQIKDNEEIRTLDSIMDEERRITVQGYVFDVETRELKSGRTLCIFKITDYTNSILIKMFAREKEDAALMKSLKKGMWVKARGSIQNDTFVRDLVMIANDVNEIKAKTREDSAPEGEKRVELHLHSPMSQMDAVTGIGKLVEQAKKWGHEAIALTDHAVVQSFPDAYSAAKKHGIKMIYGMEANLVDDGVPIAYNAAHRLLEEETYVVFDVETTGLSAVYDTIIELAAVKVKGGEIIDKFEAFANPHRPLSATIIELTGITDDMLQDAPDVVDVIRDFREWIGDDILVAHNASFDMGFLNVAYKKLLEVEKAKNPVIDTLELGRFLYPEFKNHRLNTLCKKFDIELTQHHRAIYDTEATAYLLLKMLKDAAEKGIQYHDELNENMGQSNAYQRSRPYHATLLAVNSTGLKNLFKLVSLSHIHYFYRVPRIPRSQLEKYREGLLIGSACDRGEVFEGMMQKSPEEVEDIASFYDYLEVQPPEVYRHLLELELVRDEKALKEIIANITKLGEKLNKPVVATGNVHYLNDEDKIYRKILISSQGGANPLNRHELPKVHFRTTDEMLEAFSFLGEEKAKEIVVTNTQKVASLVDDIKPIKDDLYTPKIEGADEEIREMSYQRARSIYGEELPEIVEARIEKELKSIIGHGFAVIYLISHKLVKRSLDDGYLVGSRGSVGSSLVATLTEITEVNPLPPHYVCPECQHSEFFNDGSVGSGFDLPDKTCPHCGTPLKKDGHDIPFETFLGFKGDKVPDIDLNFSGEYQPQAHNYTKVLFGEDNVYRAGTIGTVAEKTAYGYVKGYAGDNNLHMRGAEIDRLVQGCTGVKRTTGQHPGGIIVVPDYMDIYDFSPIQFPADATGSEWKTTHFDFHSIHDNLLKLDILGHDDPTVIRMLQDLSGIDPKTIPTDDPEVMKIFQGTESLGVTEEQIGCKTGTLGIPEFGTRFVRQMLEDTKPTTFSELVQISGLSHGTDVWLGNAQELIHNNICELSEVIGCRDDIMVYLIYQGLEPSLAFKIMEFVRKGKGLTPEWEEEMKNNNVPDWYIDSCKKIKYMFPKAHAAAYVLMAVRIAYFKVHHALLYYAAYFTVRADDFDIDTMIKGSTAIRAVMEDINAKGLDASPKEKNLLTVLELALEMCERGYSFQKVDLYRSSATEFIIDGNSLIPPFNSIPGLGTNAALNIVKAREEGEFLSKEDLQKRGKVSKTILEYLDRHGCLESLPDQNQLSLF

NCCCC(=O)O
inactive: all assays above

CN[C@H]1CC[C@@H](c2ccc(Cl)c(Cl)c2)c2ccccc21
not listed: [1] | [2]
inactive: all other assays above
